The text below walks through data of PubChem BioAssay (NCI).

About 83,000 compounds went through this panel and 20% of them were active in at least one assay; those are over-represented in the sample as a whole.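 Each cell line was grown in a 96-well plate and treated with one concentration of compound for 48 hours. Values below 10 were considered active.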 Values without a mark were called inactive. Active and inactive are the calls of the source.

Assay in all cases: NCI-60 one-dose screen, 48 h (100 = growth as untreated, 0 = no growth, -100 = all killed)
Common to all, as to settings: 10 µM unless noted

Experiment [1] relates to HCT-15 colon.
The subject of experiment [2] is HT29 colon.
Experiment [3] deals with SNB-75 CNS.
Experiment [4] concerns SNB-19 CNS.
Experiment [5] concerns U251 CNS.
The subject of experiment [6] is PC-3 prostate.
The test system of experiment [7] is SK-MEL-5 melanoma.
Experiment [8] deals with UACC-62 melanoma.
Experiment [9] concerns LOX IMVI melanoma.
The subject of experiment [10] is SK-MEL-28 melanoma.

For `Nc1ncc(-c2ccc3ncnc(Nc4ccc(F)c(Cl)c4)c3c2)cn1`, the growth in experiment [1] was 45.9%; in [2], 32.8%; in experiment [3], -12.6% (active); in experiment [4], 90.5%; in experiment [5] it was -14.8% (active); in experiment [6] it was 64.5%. Also, the growth is 95.8% in experiment [7], 103% in experiment [8], 35.6% in experiment [9] and 102% in experiment [10].
In the case of `Nc1ncc(-c2ccc3ncnc(Nc4cncc(Cl)c4)c3c2)cn1`, the growth in [1] is 73.2%; in experiment [2], 68.6%; in experiment [3], 31.4%; in experiment [4], 76.7%; in experiment [5], 73.3%; in experiment [6] it was 48.8%. Further, the growth in [7] is 66.4%; in experiment [8] it was 56.9%; in experiment [9] it was 61.5%; in experiment [10], 69.5%.
Consider `COc1ccc(C2CC(c3cc(Cl)c(C)cc3OC)=NN2c2ccc(S(N)(=O)=O)cc2)cc1OC` (stereo not given), for which the growth was 75.9% in experiment [1]; 78.7% in [2]; 83.6% in experiment [3]; 101% in [4]; 78.4% in [5]; 52.3% in experiment [6]. The growth in [7] is 84.6%; in experiment [8] it was 65.1%; in experiment [9], 77.9%; in [10] it was 108%.
For the compound `O=C1COc2ccccc2C(=O)N1CCCCN1CCCCC1`, the growth in experiment [1] was 91.3%; in experiment [2], 73.6%; in [3], 99.5%; in [4], 99.4%; in experiment [5], 88.9%; in [6] it was 57.7%. In addition, the growth in experiment [7] was 99.1%; in [8] it was 91.6%; in [9], 90.7%; in experiment [10] it was 95.6%.
With `CCc1c(C)c2cc3nc(NCc4ccccc4)oc3c(C)c2oc1=O`, the growth in experiment [1] was 74.7%; in experiment [2], 60.5%; in experiment [3] it was 36.2%; in [4], 59.2%; in experiment [5], 54.8%; in experiment [6], 73.3%. In addition, the growth in experiment [7] was 75.9%; in experiment [8], 47.1%; in experiment [9], 80.4%; in [10] it was 72.9%.
Take `CCCCCCCCN(CCCCCCCC)CC(O)c1cc(-c2ccccc2)nc2ccc(OC)cc12` (stereo not given): the growth in [1] is 10.7%; in experiment [2] it was 80.1%; in experiment [3] it was 96.4%; in experiment [4], 63.2%; in [5], 15.7%; in [6], 32.3%. Besides, the growth was 46.5% in [7], 52.5% in experiment [8], 21% in experiment [9] and 100% in [10].
Take `O=C1C(SCCO)=C(SCCO)C(=O)N1c1ccc(-c2ccccc2)cc1`: the growth in experiment [1] was -21.6% (active); in experiment [2], 70.2%; in [3] it was 71.9%; in experiment [4], 106%; in experiment [5] it was 60.2%; in experiment [6] it was 93.3%. For the same compound, the growth was 103% in experiment [7], 62.5% in experiment [8], -45% (active) in [9] and -66.7% (active) in experiment [10].
Take `CCC1S/C(=N\N=C(/C)c2cccs2)N(c2ccccc2)C1=O` (stereo not given): the growth in [1] is 99%; in experiment [2] it was 91%; in experiment [3], 110%; in experiment [4], 114%; in experiment [5], 105%; in experiment [6] it was 98.4%. Further, the growth in experiment [7] is 84.4%; in experiment [8], 117%; in experiment [9], 105%; in experiment [10], 118%.
In the case of `Nc1ncnc2c1ncn2C1OC(COC(c2ccccc2)(c2ccccc2)c2ccccc2)C(O)C1O` (stereo not given), the growth in experiment [1] is 98.2%; in [2], 82.8%; in [3], 76.2%; in [4], 96.5%; in [5] it was 99.5%; in [6], 88.7%. Besides, the growth in [7] was 92.3%; in experiment [8], 95.6%; in experiment [9], 91.4%; in [10] it was 96.2%.
As to `CC/C(=C(\CC)c1ccc(OCCN(CC)CC)cc1)c1ccc(OCCN(CC)CC)cc1`, the growth in experiment [1] is 6.7% (active); in [2], -0.437% (active); in [3], 39.1%; in experiment [4] it was 62.5%; in experiment [5], 24.6%; in experiment [6], 29%. In addition, the growth in experiment [7] was -96.4% (active); in experiment [8], 10.9%; in experiment [9] it was -5.77% (active); in experiment [10], -40.5% (active).
As to `CNC(=O)NN`, the growth is 87.3% in experiment [1]; 107% in experiment [2]; 88.3% in experiment [3]; 105% in experiment [4]; 95.2% in experiment [5]; 93.4% in experiment [6]. Besides, the growth is 103% in experiment [7], 104% in experiment [8], 102% in experiment [9] and 112% in experiment [10].
Turning to `C#CC(=O)/C=C/CCCCCCC#CC(=O)CCC(=O)C#CCCCCCC/C=C/C(=O)C#C`, the growth in experiment [1] was 12.4%; in experiment [2] it was 6.4% (active); in experiment [3], 56%; in experiment [4], 32%; in [5], 18%; in experiment [6], 12.2%. The growth is 52.8% in experiment [7], 5.38% (active) in experiment [8], -70.2% (active) in experiment [9] and 12.8% in experiment [10].
`CCOc1ccc(NC(=O)Nc2cc(C(C)C)ccc2C)cc1`: the growth was 83.3% in [1]; 85% in experiment [2]; 19.5% in experiment [3]; 79.5% in [4]; 28.9% in experiment [5]; 69.3% in experiment [6]. In addition, the growth in experiment [7] was 124%; in experiment [8] it was 80%; in experiment [9], 71.2%; in experiment [10], 68%.
